Assay results taken from publication PMC5540273 (PLoS ONE, 2017).

What was measured:
Settings in all cases: concentration: 1 μM, replicates: in singlicate; n = 1
CAMK1B = test system: CAMK1B
CAMK1D = test system: CAMK1D
CAMK1G = test system: CAMK1G
CAMK1 = test system: CAMK1
CAMK2A = test system: CAMK2A
CAMK2B = test system: CAMK2B
CAMK2D = test system: CAMK2D
CAMK2G = test system: CAMK2G
CAMK4 = test system: CAMK4
CAMKK1 = test system: CAMKK1
CAMKK2 = test system: CAMKK2
CASK = test system: CASK
CDC2L1 = test system: T1, CDC2L1
T1 construct: gene CDK11B

CDC2L2 = test system: CDC2L2
CDC2L5 = test system: T2, CDC2L5
T2 construct: gene CDK13

CDK11 = test system: T3, CDK11
T3 construct: gene CDK19

CDK2 = test system: CDK2
CDK3 = test system: CDK3
CDK4-cyclinD1 = test system: CDK4-cyclinD1
CDK4-cyclinD3 = test system: CDK4-cyclinD3
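Further: KINOMEscan kinase panel screen.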

| Compound | %Inh (CAMK1B) [%] | %Inh (CAMK1D) [%] | %Inh (CAMK1G) [%] | %Inh (CAMK1) [%] | %Inh (CAMK2A) [%] | %Inh (CAMK2B) [%] | %Inh (CAMK2D) [%] | %Inh (CAMK2G) [%] | %Inh (CAMK4) [%] | %Inh (CAMKK1) [%] | %Inh (CAMKK2) [%] | %Inh (CASK) [%] | %Inh (CDC2L1) [%] | %Inh (CDC2L2) [%] | %Inh (CDC2L5) [%] | %Inh (CDK11) [%] | %Inh (CDK2) [%] | %Inh (CDK3) [%] | %Inh (CDK4-cyclinD1) [%] | %Inh (CDK4-cyclinD3) [%] |
| --- | --- | --- | --- | --- | --- | --- | --- | --- | --- | --- | --- | --- | --- | --- | --- | --- | --- | --- | --- | --- |
| Cc1c(Cn2ccn3c(=O)cc(N4CCOCC4)nc23)cccc1C(F)(F)F [GSK2289044] | 0 | 7 | 13 | 0 | 83 | 79 | 18 | 32 | 5 | 9 | 18 | 14 | 0 | 13 | 0 | 0 | 0 | 9 | 0 | 0 |
| Cc1cccc(-c2nc(Nc3ccncc3)c3ccccc3n2)n1 [GW855857] | 0 | 3 | 0 | 0 | 6 | 0 | 7 | 0 | 47 | 24 | 7 | 0 | 0 | 0 | 0 | 0 | 0 | 20 | 13 | 0 |
| Fc1cccc(COc2nnc(-c3ccc4c(c3)CCO4)o2)c1 | 0 | 0 | 12 | 18 | 0 | 6 | 0 | 7 | 0 | 8 | 0 | 10 | 1 | 0 | 18 | 16 | 0 | 4 | 9 | 0 |
| C[C@@H]1CCCCN1c1cc(-c2ccc3c(N)n[nH]c3c2)nc(N)n1 [GSK2258759] | 0 | 15 | 0 | 9 | 0 | 0 | 1 | 28 | 0 | 8 | 26 | 11 | 0 | 18 | 0 | 4 | 0 | 15 | 0 | 7 |
| O=C(Nc1ccc2c(c1)OCO2)NC1CCN(c2ccnc(Nc3ccc(F)cc3)n2)C1 (stereo not drawn) [GSK1379724] | 16 | 30 | 23 | 35 | 0 | 0 | 15 | 13 | 1 | 9 | 3 | 21 | 0 | 0 | 0 | 40 | 0 | 8 | 0 | 0 |
| CCn1c(-c2cccnc2O)nc2cnccc21 [SB-736715] | 30 | 0 | 0 | 0 | 0 | 0 | 0 | 0 | 0 | 2 | 0 | 0 | 0 | 0 | 0 | 21 | 0 | 0 | 7 | 0 |
| COc1cc(Nc2nccc(N3CCC(NC(=O)Nc4cc(C)ccc4C)C3)n2)cc(OC)c1OC (stereo not drawn) [GSK1379762] | 14 | 10 | 0 | 17 | 0 | 0 | 0 | 16 | 0 | 21 | 0 | 42 | 0 | 0 | 0 | 17 | 0 | 15 | 0 | 0 |
| COc1cc2nccc(Nc3ccc(NC(=O)c4ccc(C)cc4)c(O)c3)c2cc1OC.Cl [GW440132] | 0 | 20 | 6 | 15 | 0 | 0 | 17 | 35 | 0 | 0 | 32 | 2 | 0 | 3 | 0 | 5 | 0 | 9 | 0 | 0 |
| Cl.O=C(Nc1cccc(-c2nn3ncccc3c2-c2ccnc(Nc3cccnc3)n2)c1)c1c(F)cccc1F [GSK312879] | 27 | 3 | 0 | 8 | 0 | 0 | 0 | 13 | 0 | 4 | 0 | 22 | 3 | 7 | 0 | 0 | 0 | 19 | 0 | 4 |
| Cn1ccc2ncnc(Oc3ccc(NC(=O)Nc4ccccc4)cc3)c21 | 4 | 5 | 22 | 0 | 0 | 0 | 13 | 3 | 0 | 0 | 0 | 0 | 0 | 0 | 0 | 0 | 0 | 11 | 0 | 0 |
| CS(=O)(=O)c1ccc(-c2c(-c3ncn[nH]3)sc(N3CCOCC3)c2C#N)cc1 | 25 | 16 | 11 | 13 | 14 | 30 | 6 | 11 | 18 | 19 | 19 | 0 | 9 | 10 | 0 | 0 | 0 | 17 | 0 | 0 |
| Cc1cccc(-c2nc(C)cc(Nc3ccncc3)n2)n1 [GSK257997] | 12 | 14 | 99.4 | 10 | 0 | 0 | 94.2 | 12 | 0 | 0 | 12 | 19 | 100 | 17 | 0 | 12 | 0 | 0 | 0 | 0 |
| Cl.c1ccc(-c2n[nH]cc2-c2ccnc(-c3ccc(CN4CCOCC4)cc3)c2)nc1 [GW776245] | 0 | 27 | 0 | 22 | 2 | 5 | 11 | 13 | 0 | 26 | 19 | 6 | 5 | 8 | 0 | 0 | 0 | 46 | 4 | 0 |
| O=C(Nc1n[nH]c2nc(-c3nccs3)c(Br)cc12)C1CCCC1 [SB-742609] | 20 | 1 | 8 | 0 | 0 | 0 | 15 | 11 | 0 | 8 | 0 | 19 | 100 | 0 | 0 | 0 | 86 | 60 | 41 | 14 |
| Cc1cccc(-c2nc(Nc3ccc4[nH]ncc4c3)c3ccccc3n2)n1 [GW857175] | 0 | 0 | 0 | 0 | 15 | 3 | 0 | 0 | 0 | 0 | 0 | 45 | 12 | 9 | 20 | 0 | 0 | 0 | 23 | 0 |
